ABCB6 inh 2 = blocks the human ABCB6 transporter; K562-ABCB6 porphyrin accumulation, flow cytometry, 1 h; hits give low values; fluorescence ratio to DMSO, % at 10 µM; actives 0.19% (n = 360,000); AID 602162;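 active means fluorescence ratio to DMSO below 75%, the collection mean minus 3 SD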;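 further: signal is porphyrin accumulated inside mitochondria; lower ratio means ABCB6 inhibition with less porphyrin fluorescence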
MEKK2 WT-MEK5 = raises or lowers MEK5 binding to wildtype human MEKK2 PB1 domain | Q9Y2U5 | bead flow cytometry, Alexa488-MEK5 binding to MEKK2 WT; actives lie on both sides | binding response (% of control), % at 10 µM | AID 1531 | actives 1.1% (n = 290,000); in the data active means binding response below about 67% or above about 130%
MEKK3 PB1 HTS = raises or lowers MEK5 binding to the human MEKK3 PB1 domain; AID 1529; binding response (% of control), % at 10 µM; bead-based flow cytometry, Alexa488-MEK5 binding to MEKK3; actives lie on both sides; 0 = blocked by unlabeled MEK5, 100 = vehicle; actives 1.4% (n = 290,000); Q99759;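 active means binding response more than 3 SD above or below the average of its plate-row segment, actives on both sides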;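 further: Alexa488 bead fluorescence after subtracting the streptavidin-only scavenger bead signal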
CRFBP-R2 block = antagonists of CRF-binding protein/CRF-R2 receptor complex; HEK293 CRF-R2/CRF-BP, CRF-induced calcium fluorescence; inhibition, % at 11.8 µM; actives 0.59% (n = 350,000); AID 588475;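 active means inhibition of the ligand-induced calcium signal above about 50% at the single tested concentration, limit read from the data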
MEKK2mut PB1 HTS = signal of MEK5 binding to mutant human MEKK2 PB1 domain; bead flow cytometry, Alexa488-MEK5 binding to MEKK2 mutant; percent response, % at 10 µM; actives 0.35% (n = 290,000); AID 1530; in the data active means percent response above about 24%, passing the limit was not always enough
CRFBP-R2 agonist = agonists of human CRF-binding protein/CRF-R2 receptor complex; HEK293 CRF-R2/CRF-BP, calcium dye fluorescence (FLIPR); percent of saturating CRF peptide response; activation, % at 13.2 µM; actives 0.46% (n = 350,000); AID 588473;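 active means activation of at least 50%, plus an integration ratio under a set limit after plate pattern correction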
ABCB6 blocker 1 = blocks the human ABCB6 transporter | shares compounds with ABCB6 inh 2 | K562-ABCB6 porphyrin accumulation, flow cytometry, 1 h; hits give low values | ratio response (% of DMSO), % at 10 µM | 700 tested, under 10 active | AID 602430;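 active means repeat-averaged ratio response below 75% of DMSO, the collection mean minus 3 SD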;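 further: median porphyrin fluorescence at 575 nm with 488 nm excitation from mitochondria; lower ratio means less porphyrin signal so ABCB6 inhibition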
Hits are given with their value; n = inactive; x = no result given. Rows were chosen to be rich in hits. Some 2.9% of all compounds tested hit in one or more screens of this group.

SMILES	ABCB6 inh 2	MEKK2 WT-MEK5	MEKK3 PB1 HTS	CRFBP-R2 block	MEKK2mut PB1 HTS	CRFBP-R2 agonist	ABCB6 blocker 1
CCCN=Cc1sc2ccc(OCC)cc2c1O	74.0	n	n	n	n	n	n
c1ccc(C2CC(c3cccs3)Nc3nnnn32)cc1 (stereo not given)	n	n	n	n	n	n	x
O=C(CCC(F)(F)F)N1CCCC(N2CCN(c3cccc(Cl)c3)CC2)C1 (stereo not given)	n	n	n	n	n	n	x
COc1cc(C)ccc1S(=O)(=O)NC(=O)C1(C)CCN1C(=O)Cc1ccc(C(C)(C)C)cc1 (stereo not given)	n	x	x	x	x	x	n
CC1CCCCC1NC(=O)c1cc2c(s1)CS(=O)(=O)C2 (stereo not given)	71.0	n	n	n	n	n	n
CC1CCCCN1C(=O)CCC(=O)Nc1nnc(C2CCCCC2)s1 (stereo not given)	20	n	n	n	n	n	n
Cc1sc2nc(CSc3nnc(Cc4cccs4)n3C3CCCCC3)[nH]c(=O)c2c1C	n	n	n	n	n	n	x
COc1ccc(OC)c(C(C)NC(=O)Nc2ccccc2)c1 (stereo not given)	72	n	n	n	n	n	n
Cc1noc(C)c1S(=O)(=O)N1CCCC(C(=O)NCc2ccccc2Cl)C1 (stereo not given)	n	n	n	n	n	n	x
CCOC(=O)CSc1nnc(NC(=O)c2cc([N+](=O)[O-])cc([N+](=O)[O-])c2)s1	74	n	n	n	n	n	n
COc1ccc(N2CCN(c3ncccc3C#N)CC2)cc1	74	n	n	n	n	n	n
CCOc1ccc(NC(=O)c2sc3nc4n(c(=O)c3c2C)CCC4)cc1	n	n	n	n	n	n	n
COc1ccccc1NC(=O)C12CC3CC(C1)CC(c1ccc(C)cc1)(C3)C2	n	n	n	n	n	n	x
CC1(C)Cn2c(nnc2-c2ccccc2)S1	74	n	n	n	n	n	n
N#Cc1ccc(OCC(=O)OCC(=O)c2ccc[nH]2)cc1	n	x	x	n	x	n	x
CCOC(=O)c1ccc(S(=O)(=O)N2CC(=O)Nc3ccccc32)cc1	68	n	n	n	n	n	n
CCCCn1cnc2c(cnn2-c2ccc(Cl)cc2)c1=O	62	n	n	n	n	n	n
CCN(CC)S(=O)(=O)c1ccc(N2CC(C(=O)N3Cc4ccccc4CC3C(N)=O)CC2=O)cc1 (stereo not given)	n	x	x	n	x	n	x
COc1ccc(NS(=O)(=O)c2ccc(C(=O)N(C)Cc3ccc(C)o3)cc2)cc1	n	x	x	n	x	n	x
O=C(O)c1cc(Nc2cc(Cl)c3nonc3c2[N+](=O)[O-])ccc1O	n	n	n	n	n	n	x
CCc1cccc(NC(=O)c2sc3nc4n(c(=O)c3c2C)CCC4)c1	n	n	n	n	n	n	n
CC(C)(C)c1ccc(-c2noc(CCC(=O)NCC3CCCO3)n2)cc1 (stereo not given)	62	n	n	n	n	n	n
COc1ccc(-c2cn(CCc3c[nH]c4ccccc34)nn2)cc1	n	n	n	n	n	n	x
Cc1c(NC(=O)C(C)Oc2cccc(F)c2)c(=O)n(-c2ccccc2)n1C (stereo not given)	n	x	x	n	x	n	x
COc1ccc(C(=O)NNC(=O)OC(C)(C)C)cc1	n	n	n	n	n	n	x
COc1ccc(NC(=O)C2CCC(CNS(=O)(=O)c3cccs3)CC2)cc1OC (stereo not given)	n	n	n	n	n	n	x
COc1ccc(Cc2nc3ccc(C(=O)N(C)CCc4cnn(C)c4)cc3o2)cc1OC	n	n	n	n	n	n	x
Cc1ccc(O)c(NC2=C(Cl)C(=O)N(Cc3ccccc3)C2=O)c1	74.0	n	n	n	n	n	n

From PubChem BioAssay
